Results from PubChem BioAssay (EPA / NIEHS).
“And” between values parts separate entries of the source, which are not always exact repeats. Identical values can stand only once. Some compounds were tested as several samples or in several runs, with calls that do not always agree. The source made the active and inactive calls. How the source made its calls: active means hit-call score of the fitted dose curve at least 0.9, where 1 is the maximum; inactive means score below 0.9.

read-out: Interleukin-1 alpha (IL1a), IL1A (gene 3552); assay: BSK_KF3CT_IL1a: BioMAP Diversity Plus: KF3CT Assay for Interleukin-1 alpha (IL1a) Biomarker Activity (AID 2283070); conditions: primary human keratinocytes with fibroblasts; actives raise or lower the signal
Experimental: BSK_KF3CT is a cell-based, multiplexed-readout assay that uses keratinocytes and foreskin fibroblasts, a human skin primary cell co-culture, with measurements taken at 24 hours after chemical dosing in a 96-well plate.BSK_KF3CT_IL1a is an assay component measured in the BSK_KF3CT assay. It measures IL-1a antibody related to regulation of gene expression using ELISA technology.Data from the assay component BSK_KF3CT_IL1a was analyzed into 1 assay endpoint. This assay endpoint, BSK_KF3CT_IL1a, was analyzed with bidirectional fitting relative to DMSO as the negative control and baseline of activity. Using a type of binding reporter, gain or loss-of-signal activity can be used to understand changes in the signaling as they relate to the gene IL1A. Furthermore, this assay endpoint can be referred to as a primary readout, because this assay has produced multiple assay endpoints where this one serves a signaling function. To generalize the intended target to other relatable targets, this assay endpoint is annotated to the cytokine intended target family, where the subfamily is interleukins.
The levels of cell surface (or secreted, indicated by the prefix "s") biomarker endpoints were measured by ELISA. Overt cytotoxicity to cells in confluent adherent cultures (all systems other than the BT system) was assessed by measuring total protein levels using sulforhodamine B (SRB) staining in parallel cultures at the time of biomarker measurements, indicated as SRB endpoints. For proliferation assays for adherent cell types, individual cell types are cultured at sub-confluence and relative cell numbers quantified by SRB staining at time points optimized for each system (48 h: 3C and CASM3C systems; 72 h: BT and HDF3CGF systems; 96 h: SAg system). SRB was performed by staining cells with 0.1% SRB after fixation with 10% TCA and reading wells at 560 nm.Viability and proliferation of PBMC (T cells) was quantified by Alamar Blue reduction for the SAg and BT systems. For PBMC viability (referred to as PBMC Cytotoxicity within the assay endpoint names), cells were plated (75,000/well in a 96-well plate) and then chemical samples added for 1 h before addition of activators, SEB and TSST-1 (20 ng/mL final concentration each). Cells were incubated for 90 h. Then, Alamar Blue (20 uL/well) (Invitrogen, Cat DAL1100) was added for 6 h, and the plates were read with a fluorescence microplate reader at 546/580 nm (excitation/emission). For PBMC proliferation, cells were plated and activated as above but incubated for only 16 h prior to addition of Alamar Blue. Plates were read after 6 h.

Row | Compound | outcome | AC50
1 | O=C(O)CCCOc1ccc(Cl)cc1Cl | inactive | 
2 | CC1(C)C(C=C(Cl)Cl)C1C(=O)OC(C#N)c1ccc(F)c(Oc2ccccc2)c1 (stereo unspecified) | inactive | 
3 | COc1nn(CSP(=S)(OC)OC)c(=O)s1 | inactive | 
4 | [2H]C1([2H])[n+]2ccccc2-c2cccc[n+]2C1([2H])[2H] |  | 20 µM (active)
5 | CCc1ccc(C(=O)NN(C(=O)c2cc(C)cc(C)c2)C(C)(C)C)cc1 | inactive | 
6 | CC(C)(C)C(O)C(Oc1ccc(Cl)cc1)n1cncn1 (stereo unspecified) | inactive | 
7 | O=[N+]([O-])/N=C1\NCCN1Cc1ccc(Cl)nc1 | inactive | 
8 | CC(C)N(C(=O)COc1nnc(C(F)(F)F)s1)c1ccc(F)cc1 | inactive | 
9 | CCN(CC)C(=O)SCc1ccc(Cl)cc1 | inactive | 
10 | O=C(O)C(F)(F)C(F)(F)C(F)(F)C(F)(F)C(F)(F)C(F)(F)C(F)(F)F | inactive | 30 µM (active)
11 | COP(=S)(OC)Oc1ccc(SC)c(C)c1 | inactive | 
12 | CCCN(CCC)c1c([N+](=O)[O-])cc(C(F)(F)F)cc1[N+](=O)[O-] | inactive | 
13 | Cc1[nH]c(=O)n(C(C)(C)C)c(=O)c1Cl | inactive | 
14 | COP(=S)(OC)Oc1ccc([N+](=O)[O-])cc1 | inactive | 
15 | CNC(=O)Oc1ccccc1OC(C)C |  | 0.987 µM (active)
16 | CC[C@H](C)[C@H]1O[C@]2(C=C[C@@H]1C)C[C@@H]1C[C@@H](C/C=C(\C)[C@@H](O[C@H]3C[C@H](OC)[C@@H](O[C@H]4C[C@H](OC)[C@@H](O)[C@H](C)O4)[C@H](C)O3)[C@@H](C)/C=C/C=C3\CO[C@@H]4[C@H](O)C(C)=C[C@@H](C(=O)O1)[C@]34O)O2 (tested in a mixture with another compound) |  | 6.95 µM (active)
17 | COC(=O)c1ccccc1S(=O)(=O)NC(=O)N(C)c1nc(C)nc(OC)n1 | inactive | 
18 | CC1(c2ccc(Oc3ccccc3)cc2)OC(=O)N(Nc2ccccc2)C1=O (stereo unspecified) | inactive | 
19 | CNC(=O)CSP(=S)(OC)OC | inactive | 
20 | CCCN(CCOc1c(Cl)cc(Cl)cc1Cl)C(=O)n1ccnc1 | inactive | 

Row | Compound | outcome | AC50
21 | CCC(C)(C)C(=O)OC1=C(c2ccc(Cl)cc2Cl)C(=O)OC12CCCCC2 |  | 31.1 µM (active)
22 | CCC(C)(NC(=O)c1cc(Cl)c(C)c(Cl)c1)C(=O)CCl (stereo unspecified) |  | 26.6 µM (active)
23 | CNC(=O)Oc1cccc(N=CN(C)C)c1 | inactive | 
24 | O=C(NC(=O)c1c(F)cccc1F)Nc1ccc(OC(F)(F)C(F)OC(F)(F)F)c(Cl)c1 (stereo unspecified) | inactive | 
25 | OCCOc1ccccc1 | inactive | 
26 | CCOC1Oc2ccc(OS(C)(=O)=O)cc2C1(C)C (stereo unspecified) | inactive | 
27 | CC(C)(C)C(O)/C(=C\c1ccc(Cl)cc1Cl)n1cncn1 (stereo unspecified) | inactive | 
28 | CNC(=O)/C=C(\C)OP(=O)(OC)OC | inactive | 
29 | ClC1C(Cl)C(Cl)C(Cl)C(Cl)C1Cl (stereo unspecified) | inactive | 
30 | CCOCN(C(=O)CCl)c1c(C)cccc1CC | inactive | 
31 | C#CCN1C(=O)COc2cc(F)c(N3C(=O)C4=C(CCCC4)C3=O)cc21 | inactive | 
32 | CCS(=O)(=O)c1cccnc1S(=O)(=O)NC(=O)Nc1nc(OC)cc(OC)n1 | inactive | 
33 | COc1cc(OC)nc(NC(=O)NS(=O)(=O)c2cc(NC=O)ccc2C(=O)N(C)C)n1 | inactive | 
34 | COP(=O)(OC)OC=C(Cl)Cl | inactive | 
35 | COC(=O)c1ccccc1S(=O)(=O)NC(=O)Nc1nc(C)nc(OC)n1 | inactive | 
36 | O=S1OCC2C(CO1)C1(Cl)C(Cl)=C(Cl)C2(Cl)C1(Cl)Cl (stereo unspecified) |  | 29.1 µM (active)
37 | O=C1c2ccccc2C(=O)N1SC(Cl)(Cl)Cl | inactive | 
38 | CCC(C)Nc1c([N+](=O)[O-])cc(C(C)(C)C)cc1[N+](=O)[O-] (stereo unspecified) | inactive | 
39 | O=S(=O)(O)C(F)(F)C(F)(F)C(F)(F)C(F)(F)C(F)(F)C(F)(F)C(F)(F)C(F)(F)F | inactive | 28.1 µM (active) and 16.4 µM (active)
